Experimental data from ChEMBL document CHEMBL3988442, “University of Dundee, Small-Polar-MMV Screening Library” (2021).

Assays:
[1] = biological target: T1, Aspartate--tRNA(Asp/Asn) ligase (Mycobacterium tuberculosis (strain ATCC 25618 / H37Rv)) (UniProt P9WFW3); assay: Assay for Asp RNA synthetase-1 from Mycobacterium tuberculosis; assay type: functional; design: scale not given: direction of the effect not stated beside the values; settings: 30 µM; further: in the data most compounds retested in dose-response had high values
T1 sequence (whole entry): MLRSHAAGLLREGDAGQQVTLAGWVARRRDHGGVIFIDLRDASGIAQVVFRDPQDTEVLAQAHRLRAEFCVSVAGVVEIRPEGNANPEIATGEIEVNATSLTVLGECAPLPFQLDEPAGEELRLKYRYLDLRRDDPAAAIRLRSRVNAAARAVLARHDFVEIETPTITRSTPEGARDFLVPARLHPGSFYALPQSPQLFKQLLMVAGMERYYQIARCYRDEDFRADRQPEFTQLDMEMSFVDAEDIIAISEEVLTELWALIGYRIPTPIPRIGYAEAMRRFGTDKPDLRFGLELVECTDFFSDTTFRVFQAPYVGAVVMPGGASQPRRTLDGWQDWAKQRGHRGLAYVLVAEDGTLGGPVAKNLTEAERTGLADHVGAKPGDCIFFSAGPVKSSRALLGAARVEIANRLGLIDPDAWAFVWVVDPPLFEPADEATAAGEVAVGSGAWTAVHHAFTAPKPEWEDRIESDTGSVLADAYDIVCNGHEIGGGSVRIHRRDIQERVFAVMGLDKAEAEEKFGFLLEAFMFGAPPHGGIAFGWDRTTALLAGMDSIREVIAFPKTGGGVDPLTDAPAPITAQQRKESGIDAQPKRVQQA

[2] = biological target: Shiga toxin 2 (Escherichia coli O157:H7) (UniProt P09385+P09386); assay: E. coli 0.157:H7 Shiga Toxin SOP - stx2 screening assay; assay type: functional; design: scale not given: direction of the effect not stated beside the values; settings: 30 µM

| Structure (SMILES) | Percent Effect [1] | Percent Effect [2] |
| --- | --- | --- |
| CC(=O)N1CCCN(C(=O)CCc2c(C)noc2C)CC1 | -5.26% | 2.24% |
| CN(C)CC1CN(c2ccc(C#N)cn2)CCO1 (configuration not stated) | 0.899% | 22.4% |
| Cn1ccnc1CN1CCC2(COCCN(Cc3ccsc3)C2)C1 (configuration not stated) | -5.11% | -19.8% |
| Cc1nnc(C2Cc3ccccc3CN2Cc2ncc(C(C)(C)C)o2)o1 (configuration not stated) | 0.807% | 8.47% |
| Cc1cc(CN2CCN(C(=O)Nc3cccnc3)CC2)on1 | -2.97% | 26.4% |
| CCn1cc(NC(=O)NCC(c2cccs2)N(C)C)cn1 (configuration not stated) | -1.06% | 24.9% |
| O=C(NCC1COCc2c(-c3cccnc3)nnn2C1)c1cccs1 (configuration not stated) | 9.59% | -14.9% |
| CCOC(=O)CCC(=O)N1CCC(Oc2ccc(C(F)(F)F)cn2)CC1 | -1.91% | 12.6% |
| CC(C)c1n[nH]c(C2CN(C(=O)C3=COCC3)CCO2)n1 (configuration not stated) | -3.88% | 17.2% |
| Fc1ccccc1-c1noc2c1CN(CC1CC1)CC2 | -1.29% | -8.88% |
| CC(C)c1ncncc1C(=O)N1CCCN(Cc2cccs2)CC1 | -3.79% | 6.52% |
| Cc1[nH]ccc1C(=O)N1CCC(c2nnc(Cn3ccnc3)n2C)CC1 | -1.28% | -20.6% |
| CCCc1nc(N2CCN(CC)CC2)c2c(n1)c(C)nn2CC | 11.2% | -8.6% |
| CC(C)NC(=O)C1CN(C(=O)N2CCCC2)CC12CCOCC2 (configuration not stated) | -2.03% | 8.24% |
| CN1CCOC(CNCCc2ccccn2)C1 (configuration not stated) | -3.97% | -10.7% |
| Cc1occc1C(=O)N1CCC[C@]2(C[C@@H](OCc3ccncc3)CO2)C1 | 6.93% | -29.1% |
| Cc1nc(N2CCN(C)CC2)ncc1C(=O)N1CC(C)(C)C(C)(O)C1 (configuration not stated) | 3.48% | -28.2% |
| Cc1ccc(NC2CCN(C(=O)COc3cccnc3)CC2)nn1 | -4.47% | -129% |
| COCC(=O)N1CC[C@@H](O)[C@@H]1Cc1ccccc1 | 4.62% | 3.46% |
| O=C(O)c1nnn(-c2ccc(F)c(F)c2)c1-c1ccncc1 | 2.4% | -13% |
| c1csc(-c2nc(CNC3CCc4ncnn4C3)cs2)c1 (configuration not stated) | -3.43% | -12.9% |
| CSCC(CCO)NC(=O)Nc1cc(Br)ccc1C (configuration not stated) | 3.02% | -10.3% |
| COc1ccc(-c2noc(CN3CCc4cncnc4C3)n2)cc1 | -0.389% | -15% |
| Cc1nc(Nc2ncccn2)cc(C2CCCN2CC(C)C)n1 (configuration not stated) | -0.75% | 13.5% |
| CCc1nnc2n1CCN(Cc1ccc(C(=O)N3CCCC3)cc1)C2 | -3.93% | -0.0173% |
| CCS(=O)(=O)N1CCO[C@H]2[C@H](OCC3CCCC3)CC[C@@H]21 | -2.82% | -8.34% |
